Measured values: article PMC5540273 (PLoS ONE, 2017)

These compounds were tested on WNK4. Conditions: concentration: 1 μM, replicates: in singlicate; n = 1.
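Also: KINOMEscan kinase panel screen.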

SMILES	%Inh
CN1CCN(Cc2cccc(-c3ccc4c(Nc5ccc(Oc6ccccc6)cc5)ccnc4c3)c2)CC1 [GW578342]	49%
O=C(Nc1ccccc1F)NC1CCN(c2ccnc(Nc3ccc(F)cc3)n2)CC1 [GSK1379800]	34%
Cl.c1ccc(-c2ccc3c(Nc4ccc5[nH]ncc5c4)ccnc3c2)nc1 [GW440137]	28%
CCn1c(-c2nonc2N)nc2c(C#CC(C)(C)O)nc(OC[C@H](N)c3ccccc3)cc21 [GSK943949]	31%
O=C(Nc1cccc(-c2nn3ccccc3c2-c2ccnc(Nc3cccc(C(F)(F)F)c3)n2)c1)c1c(F)cccc1F [GSK292658]	27%
Cn1cc(-c2ccc3c(c2)CCN3C(=O)Cc2cccc(F)c2)c2c(N)ncnc21 [GSK2603358]	59%
COc1cc(Nc2nccc(N3CCC(NC(=O)c4cc5ccccc5s4)C3)n2)cc(OC)c1OC (stereo not drawn) [GSK1379760]	11%
COCCOCCOc1cc2ncc3c4ccc(C#N)cc4[nH]c3c2cc1OC	0%
Cl.Cl.NCC(NC(=O)c1cc(-c2ccccc2)c(-c2ccnc3[nH]ccc23)s1)c1ccccc1 (stereo not drawn) [GSK1321561]	5%
COc1cc(Nc2nccc(-c3c(-c4cccc(NC(=O)c5c(F)cccc5F)c4)nn4ncccc34)n2)cc(OC)c1OC [GSK327238]	0%
CN(C)S(=O)(=O)c1cc(-c2ccc3nccc(-c4cccc(S(N)(=O)=O)c4)c3c2)cnc1N [GSK1669921]	0%
Cl.Cl.NCC(NCc1ccc(-c2ccnc3[nH]ccc23)s1)c1ccccc1 (stereo not drawn) [GSK1321565]	0%
Cc1ccc(S(=O)(=O)Nc2ccc(Nc3nccc(Nc4cccc5[nH]ncc45)n3)cc2)cc1 [GSK581271]	16%
CC(=O)Nc1nc2cnc(Nc3cc(NC(=O)c4cccc(C5(C#N)CC5)c4Cl)ccc3C)nc2s1	0%
CNC(=O)c1ccccc1Nc1nc(Nc2ccc(N3CCOCC3)cc2)ncc1Cl.Cl [GSK1576028]	0%
Cc1ccc(C(=O)N2CC[C@@H](O)C2)cc1-n1c(C)cc(OCc2ccc(F)cc2F)c(Br)c1=O	0%
COc1ccc(Nc2nccc(N3CCC(NC(=O)Nc4cccc(OC)c4)C3)n2)cc1 (stereo not drawn) [GSK1379742]	0%

SMILES	%Inh
Cl.Cl.NCC(C(=O)Nc1cc(Br)c(-c2ccnc3[nH]ccc23)s1)c1ccccc1 (stereo not drawn) [GSK1269851]	11%
Oc1cc(Nc2ccnc3cc(I)ccc23)ccc1F [GW552771]	35%
COc1ccc(Nc2nccc(NCCNC(=O)c3cc4ccccc4s3)n2)cc1 [GSK1379896]	29%
CCS(=O)(=O)c1ccc(OC)c(Nc2nccc(-c3c(-c4cccc(NC(=O)c5c(F)cccc5F)c4)nn4ncccc34)n2)c1 [GSK326180]	14%
COc1cccc(C(=O)Nc2cccc(Oc3ccc4nc(NC(=O)C5CC5)cn4n3)c2)c1	0%
CN(C)Cc1ccc(-c2ccc3c(Nc4ccc(Oc5ccccn5)cc4)ccnc3c2)o1 [GW567148]	19%
Clc1ccc(-c2nn3ncccc3c2-c2ccnc(Nc3ccc4c(c3)OCCO4)n2)cc1 [GW829116]	0%
Cl.c1ccc(-c2ccc3c(Nc4ccc5[nH]ccc5c4)ccnc3c2)nc1 [GW440138]	55%
Fc1ccc(-c2ncn(C3CCNCC3)c2-c2ccnc(Oc3ccc(-c4ccccc4)cc3)n2)cc1 [SB-245391]	0%
O=C(Nc1cccc(Oc2ccc3nc(NC(=O)C4CC4)cn3n2)c1)c1ccccc1C(F)(F)F	13%
COc1cccc(C2=C(Nc3ccc(Cl)c(C(=O)O)c3)C(=O)NC2=O)c1 [SB-390769]	43%
Cc1ccc(C(=O)Nc2ccc(Nc3ccnc4cc(-c5nccs5)ccc34)cc2O)cc1.Cl [GW494702]	39%
Cc1ccc(C)c(NC(=O)NC2CCN(c3ccnc(Nc4ccc(F)cc4)n3)C2)c1 (stereo not drawn) [GSK1379720]	48%
COc1ccc(-c2coc3ccc(-c4nnc(SCc5ccc(OC)c(C(F)(F)F)c5)o4)cc23)cc1	4%
COc1cc(Nc2ncc3c(C)nc(-c4cc5ccccc5[nH]4)n3n2)cc(OC)c1OC [GW869516]	0%
O=C(NC1CCN(c2ccnc(Nc3ccc(F)cc3)n2)C1)c1cc2ccccc2s1 (stereo not drawn) [GSK1379716]	46%
